Source: PubChem (National Center for Advancing Translational Sciences (NCATS))
Shown are actives, neighbours in structure and some others; about 4.6% of the full set was active somewhere.
USP2a inh – inhibitors of human ubiquitin-specific protease USP2a. 60,000 tested, 0.1% active. AID 927. Potency, µM (series often up to 38.3 µM), usual class: inhibitors. USP2a enzymatic assay, qHTS inhibition; also: nearly all actives have a fitted effect of over 60% in size
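Inhibition is measured in a cell-free coupled assay with 20 nM USP2 core, 20 nM Ub-PLA2 and 20 uM NBD C6-HPC, 2.5 h incubation. Activity normalized to NEM control.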
Hsp90 Hop PPI – changes Hsp90-Hop TPR2A binding signal, up or down | AlphaScreen TPR2A-His6 binding biotin-Hsp90 C-terminal peptide | Potency, µM (doses to about 57 µM) | 71,000 tested, 0.44% active | AID 595; active = well fitted curve in either direction with a large enough effect; inconclusive = small, poorly fitted or top-dose-only effect, or another doubt
PK Bst – pyruvate kinase (B. stearothermophilus) modulation. 51,000 tested, 1.2% active. purified pyruvate kinase, luminescence ATP production; ribose 5-phosphate activator present at AC10. Potency, µM. AID 361; in the data active = potency below about 11 µM; inconclusive = mostly about 12 µM to 25 µM;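 the screen sought inhibitors and activators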
ALOX15 inhib – inhibitors of human 15-lipoxygenase (ALOX15); Potency, µM (highest dose often 57.1 µM), most hits filed as inhibitors; purified 15hLO-1, xylenol orange hydroperoxide absorbance; 74,000 tested, 1.4% active; P16050; also: nearly all actives have a fitted effect of over 55% in size
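Readout: Fe(III)-xylenol orange absorbance, 573-to-405 nm ratio as reaction progress. Enzyme 40 nM purified human 15hLO-1, substrate 50 uM arachidonic acid, 6 min RT after 15 min compound preincubation; Hepes pH 7.5 buffer with Triton X-100.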
GBA activity – alters purified human glucocerebrosidase activity; 48,000 tested, 1.1% active; P04062; Potency, µM; AID 360; purified enzyme, resorufin glucoside fluorescence (screen aimed at inhibitors), 20 min; in the data active = potency below about 15 µM; inconclusive = mostly about 16 µM to 33 µM;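 also: the screen sought inhibitors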
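Wild-type enzyme at 0.2 nM final in 50mM citric acid/KH2PO4, 10mM sodium taurocholate, 0.01% tween-20, pH 5.9, with resorufin beta-D-glucopyranoside at 30 uM final. Compounds titrated, 20 min at RT, red fluorescence read; AC50 from titration.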
Tau filament bind – binds recombinant human tau filaments; 71,000 tested, 2% active; AID 596; Potency, µM (titrated, usually from 57.1 µM); P10636; recombinant tau filaments, thioflavin S fluorescence, 15 h; filaments grown with octadecylsulfate alongside compound;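 also: actives lower thioflavin S fluorescence by blocking filaments or displacing dye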
Target sequence (P10636 whole entry, looked up): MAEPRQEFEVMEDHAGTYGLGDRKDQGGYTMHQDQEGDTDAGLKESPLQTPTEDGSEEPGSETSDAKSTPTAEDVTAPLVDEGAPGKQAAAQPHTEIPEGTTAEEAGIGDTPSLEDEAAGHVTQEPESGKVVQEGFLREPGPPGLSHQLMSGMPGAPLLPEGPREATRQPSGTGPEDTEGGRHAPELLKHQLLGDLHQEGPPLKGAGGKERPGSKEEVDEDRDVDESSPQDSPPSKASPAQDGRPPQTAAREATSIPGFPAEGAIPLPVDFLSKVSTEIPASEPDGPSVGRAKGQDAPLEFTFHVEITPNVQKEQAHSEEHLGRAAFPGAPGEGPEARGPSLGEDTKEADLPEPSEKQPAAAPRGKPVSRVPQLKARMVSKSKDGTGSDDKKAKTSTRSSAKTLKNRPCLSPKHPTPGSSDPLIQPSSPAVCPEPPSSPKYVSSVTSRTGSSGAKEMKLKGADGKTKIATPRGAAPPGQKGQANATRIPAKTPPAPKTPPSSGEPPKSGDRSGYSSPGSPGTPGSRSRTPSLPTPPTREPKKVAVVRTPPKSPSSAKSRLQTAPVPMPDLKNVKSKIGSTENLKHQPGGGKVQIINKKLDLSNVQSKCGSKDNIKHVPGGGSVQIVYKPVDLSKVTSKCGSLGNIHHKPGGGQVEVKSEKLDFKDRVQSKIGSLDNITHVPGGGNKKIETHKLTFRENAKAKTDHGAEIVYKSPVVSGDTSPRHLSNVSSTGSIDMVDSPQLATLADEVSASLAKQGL
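His-tagged recombinant human tau (exons 2, 3 and 10 included), 1 uM, was induced to fibrillize by 30 uM sodium octadecylsulfate with compound present. After 15 h at 37 C, thioflavine S fluorescence (ex 450, em 510 nm) was read.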
Hits are given with their value; – = inactive; ? = inconclusive; · = no result shown; [ ] = dose if it differs, or a comment. Unless noted, calls follow the shape of the dose curve; as a rule, active = well fitted curve in the direction sought with a large enough effect; inconclusive = small, poorly fitted or top-dose-only effect, or another doubt; inactive = no such curve, though single readings can be large; an effect the other way counts as inactive or inconclusive.

SMILES	USP2a inh	Hsp90 Hop PPI	PK Bst	ALOX15 inhib	GBA activity	Tau filament bind
CC(C)CCCC(C)C1CCC2C3CC[C@H]4CC(=O)CC[C@@]4(C)C3CC[C@@]12C (stereo partly specified)	–	·	·	–	·	·
O=C1OC2(c3cc(Br)c(O)c(Br)c3Oc3c2cc(Br)c(O)c3Br)c2c(Cl)c(Cl)c(Cl)c(Cl)c21	·	?	·	–	·	0.13µM
Cc1cc(NC(=O)Nc2ccc(N(C)C)cc2)c2cc(F)cc(F)c2n1	·	7.94µM	·	–	·	31.6µM
CCc1cccc2nc3c(c([Si](C)(C)C)c12)Cn1c-3cccc1=O	·	–	·	·	·	16µM
CN1CC(=O)NC1=NC(=O)C12CC3CC(CC(C3)C1)C2	–	–	–	–	–	–
COc1ccc2nc(NCc3ccccc3)[nH]c2c1	–	–	·	–	·	–
CCCCN(CCCC)c1nc2ccccc2nc1C(C#N)C(=O)NCCCOC (stereo unspecified)	·	·	–	·	·	·
c1ccc(-c2noc(-c3ccc4ccccc4c3)n2)cc1	–	–	3.66	–	–	–
CCOC(=O)c1[nH]c(C)c(C(=O)Nc2ccc3c(c2)OCCO3)c1C	–	–	–	–	–	–
COc1ccc(C(=O)c2oc3ccccc3c2N)cc1	–	–	?	–	–	13µM
COc1ccc(C(=O)Cn2nnc(-c3ccccc3-n3cnnn3)n2)cc1	–	–	4.22	–	–	–
CS(=O)(=O)N(Cc1ccccc1)c1ccc(C(=O)N2CCOCC2)cc1	–	–	–	–	–	–
Cn1c(O)c(C=Nc2ccc(Cc3ccncc3)cc2)c(=O)n(C)c1=O	·	·	–	·	·	·
Cn1cccc1C(=O)N1CCC[C@@]2(CCN(c3ccccn3)C2)C1	–	–	·	–	·	–
O=C(O)Cc1cccc2c(=O)cc(-c3ccccc3)oc12	·	–[11 µM]	·	–[11.4 µM]	·	–[11.4 µM]
O=C(CN1C(=O)CCC1=O)Nc1nc(-c2ccc(Cl)s2)cs1	–	–	·	–	–	–
CC[N+](CC)(CC)CCOc1ccc(/C=C\c2ccccc2)cc1	·	–	·	16µM	·	–
Cn1c(NCc2cccs2)nc2ccccc21	–	–	–	–	–	–
CC1OC(OCC2OC(Oc3c(-c4ccc(OCCO)c(OCCO)c4)oc4cc(OCCO)cc(O)c4c3=O)C(O)C(O)C2O)[C@@H](O)C(O)C1O (stereo partly specified)	–	·	·	–	·	·
COc1ccc2c(c1)c1nnc(SCC(=O)N3C(C)CCCC3C)nc1n2C (stereo unspecified)	·	–	·	–	–	13µM
Cc1noc(C)c1-c1nccc(N2CCN(C)CC2)n1	–	–	·	–	·	–
Cc1nc(-c2coc3cc(OCC(=O)O)ccc3c2=O)cs1	·	·	9.65	·	·	·
CCOC(=O)c1cnc2c(C#N)c(C)nn2c1C	–	–	–	–	–	–
Cc1cc(N2CCN(C(=O)OC(C)(C)C)CC2)n2ncnc2n1	–	–	–	–	–	–
COc1ncc2nc(-c3cc(F)cc(F)c3)c(=O)n(C)c2n1	–	–	·	–	·	–
SMILES	USP2a inh	Hsp90 Hop PPI	PK Bst	ALOX15 inhib	GBA activity	Tau filament bind
O=C(O)/C=C\c1ccc(O)c(O)c1	–	–	·	–	·	–
Cc1ccc(C(=O)/C=C/Nc2cccc(O)c2)cc1	·	·	1.26	·	·	·
O=C1OC2(c3ccc(O)cc3Oc3cc(O)ccc32)c2c1c(-c1ccccc1)c(-c1ccccc1)c(-c1ccccc1)c2-c1ccccc1	·	?	·	1µM	·	–[11.4 µM]
N#Cc1c2c(c(NCc3ccco3)n3c1nc1ccccc13)CCC2	–	?	·	5µM	·	–
O=C(NC1CCCCC1)c1cnn2c(C(F)(F)F)cc(-c3ccco3)nc12	–	–	–	25.1µM	?	10µM
Cc1nnc(NCc2ccco2)c2ccccc12	–	–	–	–	–	–
COc1cccc(/C=N/n2c(C)nc3ccccc32)c1OC	–	–	?	–	?	–
Cc1ccc(CNC(=O)CN(C)S(=O)(=O)c2cccc3nsnc23)cc1	–	–	·	–	–	–
N#Cc1ccc2ccn(CC(=O)NC3CCCCCC3)c2c1	–	–	–	–	?	–
COc1ccc(C(=O)NC(=O)Nc2cc(C)ccn2)cc1	–	–	0.64	–	–	–
COc1ccc(N2CCN(C(=O)C(OC(C)=O)c3ccccc3)CC2)cc1 (stereo unspecified)	–	–	–	–	–	–
COc1ccc(Br)cc1C(=O)Nc1ccc(N2CCN(S(C)(=O)=O)CC2)cc1	–	–	–	–	12	–
O=C(NCc1ccco1)c1cc2ccccc2o1	–	–	·	20µM	·	–
COc1cc(NC(=O)c2ccc(-c3ccc(Br)cc3)o2)ccc1NC(=O)C(C)C	–	–	–	–	–	–
O=C1CC(c2ccc3c(c2)OCO3)Sc2nc3ccccc3n21 (stereo unspecified)	–	–	4.5	–	–	–
COc1cc(NC(=O)c2cc(-c3cccc(O)c3)on2)cc(OC)c1OC	·	–	·	–	·	–
N#CC1=C(N)Oc2n[nH]c(-c3cccs3)c2C1c1ccoc1 (stereo unspecified)	–	–	·	10µM	–	–
O=C(c1ccccc1)c1ccc(OC(=O)N2CCOCC2)cc1	–[7.66 µM]	–[11 µM]	·	–[11.4 µM]	·	–[11.4 µM]
Cc1csc(-c2coc3cc(O)cc(C)c3c2=O)n1	–	–	·	15.8µM	·	–
COc1cccc(OC)c1C(=O)Nc1ccc(N2CCN(S(C)(=O)=O)CC2)cc1	–	–	–	–	–	–
c1cc2c(cc1Nc1nc(-c3ccc4c(c3)OCO4)cs1)OCCO2	–	–	?	–	–	25.1µM
Cc1ccc(C)c(N(C(=O)Cn2nnc(-c3cccs3)n2)C(C(=O)NC2CC2)c2ccc(C)o2)c1 (stereo unspecified)	–	–	–	–	12.1	–
Cc1c2c(nc3c(C(=O)NC4CCCCC4C)cnn13)CCCC2 (stereo unspecified)	–	–	–	–	–	–
Cn1cc(/C=N/n2cnc3sc4c(c3c2=O)CCCC4)c2ccccc21	–	–	–	–	12	–
CCOC(=O)c1cccc(NC(=O)c2cc3sccc3n2C)c1	–	–	·	–	–	–
SMILES	USP2a inh	Hsp90 Hop PPI	PK Bst	ALOX15 inhib	GBA activity	Tau filament bind
N#CC(C(=O)NCc1ccco1)c1nc2ccccc2nc1N1CCOCC1 (stereo unspecified)	–	–	·	–	–	3.98µM
CCOC(=O)N1CCN(c2nc3ccccc3nc2C(C#N)C(=O)NCCc2ccccc2)CC1 (stereo unspecified)	–	–	–	–	–	3.98µM
O=c1c(-c2ccc(Cl)cc2)nc2cnc(N3CCOCC3)nc2n1CCc1ccccc1	–	–	·	–	·	–
O=C(NCCCN1CCOCC1)c1ccc(Cc2nc3ccccc3[nH]2)cc1	·	·	·	–	·	·
COc1ccc(-c2nc3cnc(N(C)C)nc3n(CCc3ccccc3)c2=O)cc1	–	0.631µM	·	–	·	–
Cn1cccc1Cc1nnc(SCC(=O)N2CCCc3ccccc32)n1-c1ccc(F)cc1	·	–[2.3 µM]	·	?	·	–
Cn1nc(-c2ccccc2)c2nc3ccccc3nc21	–	?	7.97	–	·	–
CC(=O)N1CCC2(CC1)C(C#N)=C(N)Oc1n[nH]c(CSc3ccc(C)cc3)c12	–	–	–	–	–	–
CCCCCCNC(=O)C(C#N)c1nc2ccccc2nc1N1CCOCC1 (stereo unspecified)	–	–	–	–	–	3.98µM
